Counter-ions that a name gives are not always drawn.
The compounds below were run on OCI-AML2 (assay: cell viability relative to vehicle control; higher = less cytotoxic). Conditions: 10 µM; SRSF2 genotype: wt/wt.
Method in brief: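 Screening covered the Selleck bioactive, kinase and epigenetic probe libraries, less identity-inconsistent compounds, on CRISPR-edited mutant clones and isogenic wild-type clones of four leukaemia lines. Cells, at 2000 per well in 50 µL medium, received a single 10 µM acoustically dispensed dose. After 48 h the supernatant was removed and CellTiter-Glo luminescence was read. Viability was analysed in Genedata Screener as percent of the on-plate vehicle control.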
Work on Cc1cc(=O)oc2c(C=O)c(O)ccc12 yielded a cell viability of 98.3%.
Cc1oncc1C(=O)Nc1ccc(C(F)(F)F)cc1 [Leflunomide] showed a cell viability of 85.1%.
With CCn1c(C(=O)N(C2CC2)C2CC2)cc2c3c(ncn3C)c(Nc3cc(C)n(C)n3)nc21 the cell viability was 57.1%.
CC(/C=C1\SC(=S)N(CC(=O)O)C1=O)=C\c1ccccc1 [Epalrestat] showed a cell viability of 95.3%.
O=c1[nH]c(=O)n(C2CCCO2)cc1F (stereo unspecified) gave a cell viability of 105%.
Work on CC(C(=O)O)c1ccc2c(c1)Cc1cccnc1O2 (stereo unspecified) [Pranoprofen] yielded a cell viability of 106%.
With CC1C(=O)OC2C(O)C34C5CC(C(C)(C)C)C36C(OC(=O)C6O)OC4(C(=O)O5)C12O (stereo unspecified) [Ginkgolide B] the cell viability was 105%.
With Cc1nc(N(C)C(=O)Cc2ccc(-c3ccccn3)cc2)sc1S(N)(=O)=O [Pritelivir (BAY 57-1293)] the cell viability was 95.7%.
Work on N[C@@H]1CCCN(c2c(/C=C3\SC(=O)NC3=O)cccc2-c2ccccc2)C1 yielded a cell viability of 75.1%.
Work on CCCCNc1ncc(-c2ccc(CN3CCOCC3)cn2)c(NC2CCC(O)CC2)n1 (stereo unspecified) yielded a cell viability of 22.9%.
CCCc1cc(C(N)=S)ccn1 [Protionamide (Prothionamide)] showed a cell viability of 112%.
Compound CC(C(=O)O)c1ccc2c(c1)CC(=O)c1ccccc1S2 (stereo unspecified) [Zaltoprofen] has a cell viability of 104%.
For COc1ccc2cc1Oc1ccc(cc1)C[C@H]1c3c(cc4c(c3Oc3cc5c(cc3OC)CCN(C)[C@@H]5C2)OCO4)CCN1C [Cepharanthine], the cell viability was 8.53%.
Work on CC(COc1ccccc1Cc1ccccc1)N1CCCCC1 (stereo unspecified) [Benproperine phosphate] yielded a cell viability of 84.7%.
In the case of Nc1nonc1C(=Nc1ccc(F)c(Cl)c1)NO, the cell viability is reported as 111%.
For CC(C)N(CCC(=O)c1ccc2ccccc2c1)Cc1ccccc1, the cell viability was 0.4%.
Compound O=C(NCCN1CCOCC1)c1ccc(Cl)cc1 has a cell viability of 93.8%.
For CCS(=O)(=O)CCn1c([N+](=O)[O-])cnc1C [Tinidazole], the cell viability was 102%.
Work on CCOc1ccc(Cc2cc([C@]34OC[C@](CO)(O3)[C@@H](O)[C@H](O)[C@H]4O)ccc2Cl)cc1 [Ertugliflozin] yielded a cell viability of 113%.
OC[C@H]1O[C@@](CO)(O[C@H]2O[C@H](CO)[C@@H](O)[C@H](O)[C@H]2O)[C@@H](O[C@H]2O[C@H](CO)[C@@H](O)[C@H](O)[C@H]2O)[C@@H]1O [Melezitose] gave a cell viability of 114%.
Work on O=C(O)CCCC[C@@H]1SC[C@@H]2NC(=O)N[C@@H]21 [Biotin (Vitamin B7)] yielded a cell viability of 99.2%.
Work on Cc1nnc(C(=O)NC(C)(C)c2nc(C(=O)NCc3ccc(F)cc3)c(O)c(=O)n2C)o1 [Raltegravir (MK-0518)] yielded a cell viability of 98%.
For CCOC(=O)C=Cc1ccc(OC)cc1 [Ethyl 4-Methoxycinnamate], the cell viability was 83.5%.
In the case of CCNC(=O)[C@@H]1CCCN1C(=O)[C@H](CCCN=C(N)N)NC(=O)[C@H](CC(C)C)NC(=O)[C@@H](CC(C)C)NC(=O)[C@H](Cc1ccc(O)cc1)NC(=O)[C@H](CO)NC(=O)[C@H](Cc1c[nH]c2ccccc12)NC(=O)[C@H](Cc1cnc[nH]1)NC(=O)[C@@H]1CCC(=O)N1 [S3718 Leuprolide Acetate.cdx], the cell viability is reported as 108%.
With CCCCOc1ccc(C(=O)Nc2ccc(F)cc2F)cc1 the cell viability was 92.8%.
O=C(NC1CCN(CCCCC2(C(=O)NCC(F)(F)F)c3ccccc3-c3ccccc32)CC1)c1ccccc1-c1ccc(C(F)(F)F)cc1 [Lomitapide Mesylate] gave a cell viability of 0.3%.
For NC(=O)c1cccc(N)c1 [INO-1001 (3-Aminobenzamide)], the cell viability was 98.8%.
With C=CC(=O)Nc1cc(N2CCN(CC)CC2)ccc1Nc1cc(N(C)C(=O)Nc2c(Cl)c(OC)cc(OC)c2Cl)ncn1 the cell viability was 1.1%.
For COc1cc(C(=O)NC2CCCNC2)cc(OC)c1OC (stereo unspecified) [Troxipide], the cell viability was 105%.
FC(F)(F)Oc1ccc(-c2ccc3nnc(C(F)(F)F)n3c2)cc1 showed a cell viability of 94.4%.
Compound C[Si](C)(C)CCOCn1ccc2c(-c3cn[nH]c3)ncnc21 has a cell viability of 99%.
CCCNC(=O)Nc1ccc(Oc2ncnc3cc(OC)c(OC)cc23)cc1Cl was tested, and the cell viability was 101%.
In the case of Cc1nc(=O)c2cc(CN(C)c3ccc(C(=O)N[C@@H](CCC(=O)O)C(=O)O)s3)ccc2[nH]1 [Raltitrexed (Tomudex)], the cell viability is reported as 118%.
With Cc1ccc(C)c(OCCCC(C)(C)C(=O)O)c1 [Gemfibrozil (Lopid)] the cell viability was 110%.
O=C1OC(COc2ccccc2[N+](=O)[O-])CC1Cc1ccccc1 (stereo unspecified) gave a cell viability of 103%.
CCC(=O)O[C@@H]1CC(=O)O[C@H](C)C/C=C/C=C/[C@H](O)[C@H](C)C[C@H](CC=O)[C@H](O[C@@H]2O[C@H](C)[C@@H](O[C@H]3C[C@@](C)(O)[C@@H](OC(=O)CC)[C@H](C)O3)[C@H](N(C)C)[C@H]2O)[C@H]1OC [Midecamycin] showed a cell viability of 97.4%.
